Bioassay records deposited in PubChem BioAssay by The Scripps Research Institute Molecular Screening Center.
PKA-R1A activ – activators of PKA-R1A complex; PKA-R1A dissociation, Cy5-IP20 fluorescence polarization; scaled: DMSO 0%, 113 µM cGMP 100%; activation, % at 11.4 µM; P00514+P68181; hit rate 0.083% among 340,000;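 active = percent activation above the mean of all tested compounds plus 3 SD, cut at about 19% in these data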;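 also: higher means more PKAc released from R1A so a rise in polarization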
PAFAH1B3 FP inh – inhibitors of human PAFAH1B3; Q15102; recombinant PAFAH1B3, FP-rhodamine probe, fluorescence polarization; inhibition, % at 3.39 µM; hit rate 0.28% among 340,000; AID 492972;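 active = inhibition above the screen-wide average of all tested compounds plus 3 SD, cut at about 25% in these data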
Target sequence (Q15102 whole entry, looked up): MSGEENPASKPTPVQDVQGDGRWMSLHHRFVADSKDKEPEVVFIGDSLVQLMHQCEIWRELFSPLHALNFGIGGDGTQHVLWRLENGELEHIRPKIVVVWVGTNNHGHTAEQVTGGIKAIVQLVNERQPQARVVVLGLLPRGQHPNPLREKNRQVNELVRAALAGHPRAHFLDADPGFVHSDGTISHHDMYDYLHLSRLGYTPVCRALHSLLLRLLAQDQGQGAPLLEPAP
PAFAH2 inh – PAFAH2 (human) inhibition; inhibition, % at 3.39 µM; Q99487; recombinant PAFAH2, FP-rhodamine activity probe, fluorescence polarization; hit rate 0.99% among 340,000;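 active = inhibition above the mean over all tested compounds plus 3 SD, cut at about 30% in these data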;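 also: inhibitors block probe labeling of enzyme so polarization drops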
PKA-R2B activ – activators of human PKA-R2B complex; hit rate 0.079% among 340,000; activation, % at 11.4 µM; PKA-R2B holoenzyme dissociation, Cy5-IP20 fluorescence polarization; R2B truncated from residue 108, S112A mutant; 0% DMSO only, 100% 113 µM cGMP;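 active = activation above a cutoff set at the mean over all compounds plus 3 SD, cut at about 18% in these data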;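 also: higher means more holoenzyme dissociation and a rise in polarization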
PAFAH1B2 FP inh – blocks human PAF acetylhydrolase 1b catalytic subunit 2; P68402; recombinant PAFAH1B2, FP-rhodamine activity probe, fluorescence polarization; inhibition, % at 3.39 µM; hit rate 1.2% among 340,000; AID 492953;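 active = inhibition above the mean of all tested compounds plus 3 SD, cut at about 24% in these data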
Target sequence (P68402 whole entry, looked up): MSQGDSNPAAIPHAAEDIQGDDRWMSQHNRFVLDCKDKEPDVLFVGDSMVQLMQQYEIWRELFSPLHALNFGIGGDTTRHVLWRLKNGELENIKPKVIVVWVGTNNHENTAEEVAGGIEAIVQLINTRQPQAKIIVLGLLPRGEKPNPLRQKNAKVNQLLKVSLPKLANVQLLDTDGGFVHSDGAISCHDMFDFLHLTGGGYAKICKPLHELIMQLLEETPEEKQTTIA
pPAFAH FP inh – inhibitors of human plasma PAF acetylhydrolase (pPAFAH) | Q13093 | recombinant pPAFAH, FP-rhodamine probe fluorescence polarization | inhibition, % at 3.39 µM | hit rate 1.5% among 330,000;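 active = inhibition above the mean inhibition across the screen plus 3 SD, cut at about 25% in these data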;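 also: inhibitors block binding of the rhodamine activity-based probe so polarization drops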
PAFAH1B3 confirm – confirmation of human PAFAH1B3 inhibitors | shares compounds with PAFAH1B3 FP inh | recombinant PAFAH1B3, FP-Rh activity-based probe, fluorescence polarization | inhibition, % at 3.39 µM | hit rate 30% among 390;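 active = average inhibition over triplicate runs above the hit cutoff set in the earlier primary screen, cut at about 25% in these data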
A number is an active result; 0 = inactive; - = no result given. Rows were chosen to be rich in hits. Some 2.6% of all compounds tested hit in one or more screens of this group.

SMILES	PKA-R1A activ	PAFAH1B3 FP inh	PAFAH2 inh	PKA-R2B activ	PAFAH1B2 FP inh	pPAFAH FP inh	PAFAH1B3 confirm
O=C(/C=C/c1ccc(Cl)cc1Cl)OCC(=O)N1CCCC1	0	0	0	0	0	0	-
COc1cc2c(cc1OC)CN(CCC(=O)c1ccc(Br)cc1)CC2	0	33	0	0	0	0	28
Cc1ccc(S(=O)(=O)N(C)CCN(C)S(=O)(=O)c2ccc(C)cc2)cc1	0	0	0	0	0	-	-
O=C(CSc1ncc(S(=O)(=O)c2ccccc2)c(=O)[nH]1)Nc1ccccc1Cl	0	56	0	0	0	0	51
C/C(=N\NC(=O)c1ccc(Br)o1)c1cc2c(cc1NC(=O)CCC(=O)O)OCO2	0	0	0	0	0	-	-
COc1ccccc1NC(=O)N1CCCC1C(=O)NCc1ccccc1Cl (configuration not stated)	0	0	0	0	0	0	-
CCCS(=O)(=O)c1c(S(=O)(=O)CCC)c2c(C)cccn2c1C(=O)N/N=C/c1cc(O)cc(O)c1	0	27	0	0	0	0	0
O=C1C=C(O)c2[nH]c(=O)ccc2C1=O	0	53	0	0	0	-	0
COc1ccc(OCCN2C(=O)c3cccc(N)c3C2=O)cc1	0	0	0	0	0	0	-
CCN(CC)CCc1nc(-c2ccccc2)no1	0	29	0	0	0	0	34
c1cc2c3c(cccc3c1)NC(c1ccc3c(c1)OCO3)N2	0	28	0	0	0	0	0
O=C(CN1CCCc2ccccc21)N/N=C/c1c(O)ccc2ccccc12	0	31	0	0	0	0	0
NS(=O)(=O)c1cccc(NC(=O)CN2C(=O)C(=O)N(Cc3ccccc3)C2=O)c1	0	0	0	0	0	0	-
CCOc1ccc(C(=O)Nc2ccc(S(=O)(=O)N3CCN(C)CC3)cc2)cc1	0	0	0	0	0	0	-
CCOC(=O)c1c(C)oc2c1c(C=NCc1ccccn1)c(O)c1ccccc12	0	56	0	0	0	-	0
O=C(/C=C(\O)c1ccccc1)C(=O)NNC(=O)c1ccccc1	0	0	0	0	0	0	-
COc1ccc(C(=O)N/N=C/c2sc3ccccc3c2O)cc1	0	0	0	0	0	0	-
COc1ccc2cc(C(=O)N/N=C/c3sc4ccccc4c3O)ccc2c1	0	30	0	0	0	0	0
Clc1ccc(-c2noc(COc3ccccc3)n2)cc1	0	0	0	0	0	0	-
Cc1cccc(C2Nc3cccc4cccc(c34)N2)c1	0	31	0	0	0	0	0
COc1cc(C(=O)N/N=C/c2ccc3c(c2)c2ccccc2n3C)ccc1O	0	41	0	0	0	-	0
O=C(COC(=O)C1CC(=O)N(Cc2ccco2)C1)Nc1nc(-c2ccc(F)cc2)cs1 (configuration not stated)	0	0	0	0	0	0	-
O=C(CCC1CCCN(C(=O)Cc2cccc(F)c2)C1)N1CCN(c2ccccn2)CC1 (configuration not stated)	0	0	0	0	0	0	-
O=C1c2ccccc2C(=O)c2c(O)c(O)cc(O)c21	0	40	0	0	0	47	29
COc1cc([N+](=O)[O-])ccc1NC(=O)COC(=O)c1ccc(NC(N)=O)cc1	0	0	0	0	0	0	-
SMILES	PKA-R1A activ	PAFAH1B3 FP inh	PAFAH2 inh	PKA-R2B activ	PAFAH1B2 FP inh	pPAFAH FP inh	PAFAH1B3 confirm
CC(C)NCC(O)(c1ccc(Cl)cc1)c1ccc(Cl)cc1	0	29	0	0	0	0	0
COc1ccc(-c2nc(CS(=O)(=O)CC(=O)NCc3cccc(F)c3)c(C)o2)cc1	0	0	0	0	0	0	-
Cc1cc2c(N=O)c(NO)ccc2[nH]1	0	44	0	0	0	0	35
Cc1ccc(S(=O)(=O)N2CCCCC2)cc1NC(=O)COC(=O)c1cccc(O)c1	0	-	-	0	-	-	-
COc1ccc(N2CS(=O)CC2=O)cc1 (configuration not stated)	0	43	0	0	0	0	0
COc1ccccc1CNC(=O)[C@@H](NC(=O)C1CCN(C(=O)[C@@H]2CCCN2C(=O)OC(C)(C)C)CC1)C(C)C	0	0	0	0	0	0	-
Clc1cccc2sc(N3CCOCC3)nc12	0	30	0	0	0	0	0
Cc1ccc(-n2[nH]c(C)c(/C=N/NC(=O)c3ccc(O)cc3O)c2=O)cc1	0	27	0	0	0	0	0
Cc1cc(N/N=C/c2c(O)ccc3ccccc23)nc(-c2ccccc2O)n1	0	30	0	0	0	0	0
Cc1cc(OC(=O)Nc2ccccc2)ccc1Cl	0	-	-	0	-	-	-
CN(C)CCCNc1cc(O)c2ncccc2c1	0	29	0	0	0	0	0
O=S(=O)(c1cccc(F)c1)N1CCN(C(=S)NCC2CCCO2)CC1 (configuration not stated)	0	0	0	0	0	0	-
Cc1cc(C(=O)N/N=C/c2cc(N=Nc3ccccc3)ccc2O)n[nH]1	0	29	0	0	0	0	0
CCN(CC)c1ccc(/C=N/NC(=O)Cc2nnc(NC(=O)Nc3ccccc3)s2)cc1	0	35	0	0	0	0	26
COC(=O)CCC(=O)OC1(C)C(=O)C=C2C=C(C3CC3)N(C3CC3)C=C2C1=O (configuration not stated)	0	0	0	0	0	0	-
N#CC(C#N)=C1C=C2C=C(N3CCOCC3)CCC2CC1 (configuration not stated)	0	34	0	0	0	-	0
Cc1ccc(NC(=O)C2=C(c3ccccc3)S(=O)(=O)CCS2(=O)=O)cc1	0	0	0	0	0	0	-
N#Cc1ccc(/C=N/NC(=S)Nc2ccc(S(=O)(=O)N3CCOCC3)cc2)cc1	0	0	0	0	0	0	-
O=c1cc(CCl)nc2sc3ccccc3n12	0	60	0	0	0	0	73
NNC(=O)/C(=N/Nc1ccccc1)S(=O)(=O)c1ccc(Cl)cc1	0	40	0	0	0	0	37
CCN(C(=O)COc1cc(=O)n(C)c2ccccc12)c1cccc(Cl)c1	0	0	0	0	0	0	-
COc1cccc(CNc2nc3nc(C)cc(=O)n3[nH]2)c1	0	0	0	0	0	0	-
COCC(=O)OC1CCn2c1nc1c2C(=O)C(C)=C(NC(C)=O)C1=O (configuration not stated)	0	69	0	0	0	-	55
CCN(CC)S(=O)(=O)c1ccc(Cl)c(NC(=O)COC(=O)c2c(C)noc2C)c1	0	0	0	0	0	0	-
S=C(Nc1ccc2nsnc2c1)N1CCCCC1	0	51	0	0	0	0	0
SMILES	PKA-R1A activ	PAFAH1B3 FP inh	PAFAH2 inh	PKA-R2B activ	PAFAH1B2 FP inh	pPAFAH FP inh	PAFAH1B3 confirm
O=C(c1ccco1)N1CCN(C(=O)c2cn(-c3ccccc3)nc2-c2ccc(F)cc2)CC1	0	0	0	0	0	-	-
CCOC(=O)c1c2c(n(C)c1C)C(=O)C(=O)c1ccc(Br)cc1-2	0	36	0	0	0	0	0
C=CC(=O)Nc1ccc(Br)cc1	0	63	0	0	0	0	57
Cc1ccnc(NC(=O)c2cc3c(=O)oc4ccc(C)cc4c3s2)c1	0	0	0	0	0	0	-
CC(=O)c1ccc(NC(=S)NN2C(C)CCCC2C)cc1 (configuration not stated)	0	0	0	0	0	0	-
COc1cccc(CNC(=O)CCC(=O)n2ncc3cc(C)ccc32)c1OC	0	0	0	0	0	0	-
